Bioassay records from PubChem BioAssay.
hgDAF12 agonist: hgDAF-12 agonism, primary luciferase screen; activation, % at 6.8 µM; hit rate 1.8% among 370,000; HEK293 GAL4-hgDAF12 UAS-luciferase reporter, agonist luminescence; normalized to butyrate control;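 active = activation above a cutoff set at the mean of all screened compounds plus 3 SD, cut at about 10% in these data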;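 also: 0% = DMSO wells and 100% = sodium butyrate wells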
hcDAF-12 act: activators of H. contortus DAF-12 nuclear receptor; HEK293 hcDAF-12 lit1-tk-luc reporter, luminescence; 0% DMSO, 100% Δ7-dafachronic acid; AID 652067; activation, % at 6.8 µM; hit rate 1.4% among 370,000;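 active = activation above the mean of all tested compounds plus 3 SD, cut at about 5.5% in these data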;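 also: 100% = response to 3 µM Δ7-dafachronic acid high control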
DAX1 inh-1: NR0B1 (DAX1) inhibition; P51843; HEK293 Gal4-DAX1 luciferase reporter, luminescence; inhibition, % at 6.75 µM; hit rate 0.99% among 340,000;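 active = inhibition above the mean over all tested compounds plus 3 SD, cut at about 4.2% in these data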;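 also: 0% = DAX1-transfected cells with DMSO and 100% = empty-vector control cells with DMSO; inhibition shows as a rise in luminescence from relieved DAX1 repression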
Target sequence (P51843 207-470 limits assumed): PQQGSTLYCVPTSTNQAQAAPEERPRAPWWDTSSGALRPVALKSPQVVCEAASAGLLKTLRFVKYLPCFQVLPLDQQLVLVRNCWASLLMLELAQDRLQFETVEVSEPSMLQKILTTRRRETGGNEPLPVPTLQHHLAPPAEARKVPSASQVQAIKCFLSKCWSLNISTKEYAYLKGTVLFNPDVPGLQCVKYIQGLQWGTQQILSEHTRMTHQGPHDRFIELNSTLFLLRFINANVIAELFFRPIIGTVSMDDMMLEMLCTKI
DAX1 inh-2: blocks DAX1 repression of SF-1 activated StAR promoter. HEK293T StAR-luciferase reporter, SF-1/DAX-1 repression relief. inhibition, % at 6.8 µM. hit rate 1.1% among 370,000;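 active = inhibition above the mean over all tested compounds plus 3 SD, cut at about 3.6% in these data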;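 also: 0% = DAX-1 cells with DMSO and 100% = cells lacking DAX-1 with DMSO; higher inhibition means more luminescence from relief of DAX-1 repression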
Rev-erbA mod: modulators of human Rev-erb alpha DNA binding | hit rate 0.79% among 370,000 | AID 1259318 | activity, % at 10 µM | Rev-erbα–FITC-DNA binding, fluorescence polarization, 90 min;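 active = activity above about 14%, limit read from the data; passing the limit was not always enough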;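 also: 0% = DMSO wells with 35 nM protein and 100% = DMSO wells with 750 nM protein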
ssDAF-12 act: activates DAF-12 receptor from parasite S. stercoralis. HEK293 ssDAF-12/GRIP1 lit1-tk-luc reporter, luminescence; % of 3 µM dafachronic acid response. hit rate 1% among 370,000. activation, % at 6.8 µM. AID 652126;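 active = activation above the mean over all tested compounds plus 3 SD, cut at about 0.9% in these data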;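 also: 0% = DMSO-only wells and 100% = 3 µM delta7-dafachronic acid wells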
LXRb hcDAF ctr: counter-screen for hcDAF-12 agonists: agonists of human LXR-beta. shares compounds with hcDAF-12 act. HEK293 Gal4-LXR tk-luc reporter, luminescence, 24 h; normalized: DMSO 0%, positive control 100%. activation, % at 6.8 µM. 3,400 tested, under 10 active. AID 743027;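 active = mean percent activation of the reporter above a cutoff set as the average over tested compounds plus their standard deviation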
Target sequence (P55055 whole entry, looked up, the tested form may be a part): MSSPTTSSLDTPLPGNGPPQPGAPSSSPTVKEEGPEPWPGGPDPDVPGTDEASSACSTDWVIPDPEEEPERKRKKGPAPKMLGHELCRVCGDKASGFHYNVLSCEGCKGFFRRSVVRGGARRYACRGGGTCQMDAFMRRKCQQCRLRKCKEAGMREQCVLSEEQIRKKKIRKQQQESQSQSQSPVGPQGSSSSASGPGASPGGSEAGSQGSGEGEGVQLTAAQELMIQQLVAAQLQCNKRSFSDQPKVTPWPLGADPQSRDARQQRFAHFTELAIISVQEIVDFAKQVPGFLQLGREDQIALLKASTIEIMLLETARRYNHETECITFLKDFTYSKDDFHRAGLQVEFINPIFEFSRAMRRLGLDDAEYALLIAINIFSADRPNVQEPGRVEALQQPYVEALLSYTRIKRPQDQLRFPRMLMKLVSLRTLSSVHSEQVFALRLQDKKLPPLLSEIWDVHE
hcDAF12 ag: confirmation of H. contortus DAF-12 agonists; shares compounds with hcDAF-12 act; activation, % at 6.8 µM; hit rate 61% among 3,400; HEK293 hcDAF-12 lit1-tk-luc reporter, luminescence; % of Δ7-dafachronic acid response;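 active = mean activation across triplicate tests above the threshold derived from the earlier primary screen, cut at about 5.5% in these data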;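 also: 0% = DMSO only wells and 100% = 3 µM Δ7-dafachronic acid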
hgDAF12 ag: confirmation of H. glycines DAF-12 agonists | AID 743050 | shares compounds with hgDAF12 agonist | activation, % at 6.8 µM | HEK293 GAL4-hgDAF12 luciferase reporter, agonist mode; percent of butyrate response | hit rate 80% among 3,300;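 active = mean activation over triplicate wells above the hit cutoff derived from the earlier primary screen, cut at about 11% in these data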;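 also: 0% = DMSO low control and 100% = 2 mM sodium butyrate high control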
LXRb DAF12 ctr: activates human LXR-beta, counter-screen for DAF-12 agonists | 3,300 tested, under 10 active | shares compounds with hgDAF12 agonist | activation, % at 6.8 µM | HEK293 Gal4-LXR luciferase reporter, 24 h;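 active = mean activation of the triplicate above a set limit carried over from the primary screen, none filed active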
* marks the source's active call; other numbers are inactive results; ! = not active in a repeat. In the library only some 4.8% were active in any assay of this set; here they are far more common.

How did Cc1csc(NC(=O)/C=C/c2ccco2)n1 do in these assays?
hgDAF12 agonist: 13.9*; hcDAF-12 act: 6.6*; DAX1 inh-1: 0.1; DAX1 inh-2: 1.5; Rev-erbA mod: -3.5; ssDAF-12 act: -0.7; LXRb hcDAF ctr: 0.9; hcDAF12 ag: 3.5; hgDAF12 ag: 13.2*; LXRb DAF12 ctr: 0.5

Results for O=C(O)/C=C\C(=O)Nc1ccccc1C#Cc1ccc(Br)cc1 ?
hgDAF12 agonist: 21.6*; hcDAF-12 act: 16.4*; DAX1 inh-1: 3.3; DAX1 inh-2: 3.8*; Rev-erbA mod: 1.3; ssDAF-12 act: 2.1*; LXRb hcDAF ctr: 0.1; hcDAF12 ag: 1.1; hgDAF12 ag: 16.0*; LXRb DAF12 ctr: 0.6

Results for COC(=O)[C@]12C[C@H](CC(=O)N3CCSCC3)C(=O)N(Cc3ccc4c(c3)OCO4)C1=C[C@H](C(C)C)O[C@@H]2C1CC1 ?
hgDAF12 agonist: 2.0; hcDAF-12 act: -2.2; DAX1 inh-2: -0.2; Rev-erbA mod: 7.7; ssDAF-12 act: -1.2

Results for Cc1ccc(Nc2nc(-c3ccc(F)cc3)cs2)nc1 ?
hgDAF12 agonist: 14.4*; hcDAF-12 act: 17.8*; DAX1 inh-1: 6.4*; DAX1 inh-2: 1.6; Rev-erbA mod: -0.9; ssDAF-12 act: 2.7*; LXRb hcDAF ctr: 1.1; hcDAF12 ag: 11.1*; hgDAF12 ag: 17.8*; LXRb DAF12 ctr: 0.9

Results for Cc1c(C(=O)Nc2ccc3c(c2)OCO3)oc2ccccc12 ?
hgDAF12 agonist: 18.0*; hcDAF-12 act: 16.0*; DAX1 inh-1: 1.5; DAX1 inh-2: 2.5; Rev-erbA mod: -0.2; ssDAF-12 act: 2.8*; LXRb hcDAF ctr: 1.4; hcDAF12 ag: 16.1*; hgDAF12 ag: 20.8*; LXRb DAF12 ctr: 1.1

How did CCOC(=O)C1=C(C)Nc2nc(C)nn2C1c1ccc(OCC)c(OC)c1 (stereo not drawn) do in these assays?
hgDAF12 agonist: -2.7; hcDAF-12 act: -0.5; DAX1 inh-1: -1.7; DAX1 inh-2: -0.3; Rev-erbA mod: 1.5; ssDAF-12 act: -0.9

What do the screens show for `O=C(Nc1nc2ccccc2[nH]1)c1cccc(Cl)c1`?
hgDAF12 agonist: 15.7*; hcDAF-12 act: 8.2*; DAX1 inh-1: 2.3; DAX1 inh-2: 1.3; Rev-erbA mod: 2.3; ssDAF-12 act: 0.9; LXRb hcDAF ctr: 1.8; hcDAF12 ag: 5.8*; hgDAF12 ag: 17.5*; LXRb DAF12 ctr: 1.0

What do the screens show for `COC(=O)[C@]12C[C@H](CC(=O)NCc3cccs3)C(=O)N(Cc3ccc4c(c3)OCO4)C1=C[C@H](C(C)(C)C)O[C@@H]2C`?
hgDAF12 agonist: -1.7; hcDAF-12 act: -0.9; DAX1 inh-2: -0.7; Rev-erbA mod: -5.1; ssDAF-12 act: 0.4

Results for O=c1[nH]c(/C=C/c2ccccn2)nc2ccccc12 ?
hgDAF12 agonist: 8.5; hcDAF-12 act: 1.4; DAX1 inh-1: 3.8; DAX1 inh-2: 1.1; Rev-erbA mod: -2.1; ssDAF-12 act: -0.2

How did COC(=O)c1cc2c(c3c4cc(OC)ccc4n(S(=O)(=O)c4ccc(F)cc4)c13)C(=O)N(C)C2 do in these assays?
hgDAF12 agonist: -0.9; hcDAF-12 act: 2.6; DAX1 inh-2: -0.4; Rev-erbA mod: -6.0; ssDAF-12 act: -1.2

Results for Cc1ccnc(NC(=O)c2ccc(Br)s2)c1 ?
hgDAF12 agonist: 20.1*; hcDAF-12 act: 13.6*; DAX1 inh-1: 1.8; DAX1 inh-2: 2.5; Rev-erbA mod: -0.9; ssDAF-12 act: 1.6*; LXRb hcDAF ctr: 1.5; hcDAF12 ag: 9.3*; hgDAF12 ag: 16.9*; LXRb DAF12 ctr: 0.8

How did c1csc(C2=NNC(=NC3CCCCC3)SC2)c1 do in these assays?
hgDAF12 agonist: 16.8*; hcDAF-12 act: 10.2*; DAX1 inh-2: 3.2; Rev-erbA mod: -2.9; ssDAF-12 act: 1.5*; LXRb hcDAF ctr: 1.4; hcDAF12 ag: 5.6; hgDAF12 ag: 16.2*; LXRb DAF12 ctr: 0.7

Results for O=c1c(-c2cc3ccccc3o2)[n+]([O-])c2ccccc2n1OCc1ccccn1 ?
hgDAF12 agonist: 17.8*; hcDAF-12 act: 15.2*; DAX1 inh-1: 3.6; DAX1 inh-2: 4.3*; Rev-erbA mod: 3.3; ssDAF-12 act: 2.2*; LXRb hcDAF ctr: 0.8; hcDAF12 ag: 9.7*; hgDAF12 ag: 21.2*; LXRb DAF12 ctr: 0.7

What do the screens show for `C=CCN1c2ccccc2Sc2cnccc21`?
hgDAF12 agonist: 2.3; hcDAF-12 act: -1.9; DAX1 inh-1: 0.1; DAX1 inh-2: -0.5; Rev-erbA mod: 10.7; ssDAF-12 act: -1.9

What do the screens show for `Cc1ccc2c(c1)C1CS(=O)(=O)N(Cc3ccccc3)C(=O)N1C2` (stereo not drawn)?
hgDAF12 agonist: -1.2; hcDAF-12 act: -2.2; DAX1 inh-2: -0.7; Rev-erbA mod: -0.7; ssDAF-12 act: -0.7

What do the screens show for `Cc1ccc(C2=NN(S(C)(=O)=O)C(c3cccs3)C2)cc1` (stereo not drawn)?
hgDAF12 agonist: 14.4*; hcDAF-12 act: 7.6*; DAX1 inh-1: 2.7; DAX1 inh-2: 1.7; Rev-erbA mod: -9.3; ssDAF-12 act: 0.3; LXRb hcDAF ctr: 0.9; hcDAF12 ag: 4.9; hgDAF12 ag: 14.1*; LXRb DAF12 ctr: 0.4

Results for Cc1ccc(S(=O)(=O)N2CCCC2C(=O)N2CCN(c3ccccc3)CC2)cc1C (stereo not drawn) ?
hgDAF12 agonist: 0.7; hcDAF-12 act: -0.3; DAX1 inh-2: -0.5; Rev-erbA mod: 3.1; ssDAF-12 act: -0.9

What do the screens show for `CCc1nc(N2CCN(C(C)=O)CC2)c2c3c(sc2n1)CC(C(C)(C)C)CC3` (stereo not drawn)?
hgDAF12 agonist: -1.8; hcDAF-12 act: -2.0; DAX1 inh-1: 0.2; DAX1 inh-2: -0.3; Rev-erbA mod: 9.7; ssDAF-12 act: -1.2

What do the screens show for `CCCCCCC(=O)NC1CCCCN(Cc2ccc(C)cc2)C1=O` (stereo not drawn)?
hgDAF12 agonist: 3.7; hcDAF-12 act: -0.2; DAX1 inh-2: -1.7; Rev-erbA mod: -0.6; ssDAF-12 act: -0.6

How did O=c1c2ccccc2cnn1-c1ccc2ccccc2c1 do in these assays?
hgDAF12 agonist: 18.1*; hcDAF-12 act: 12.8*; DAX1 inh-1: 0.6; DAX1 inh-2: 3.0; Rev-erbA mod: -0.4; ssDAF-12 act: 1.4*; LXRb hcDAF ctr: 1.8; hcDAF12 ag: 6.6*; hgDAF12 ag: 16.8*; LXRb DAF12 ctr: 0.9
